12-LOX inh: ALOX12 (human) lipoxygenase inhibition; purified 12hLO, xylenol orange hydroperoxide absorbance; AID 1671190; Potency, µM (doses to about 108 µM), without a hit: at the highest dose activity change, negative = inhibition, usual class: inhibitors; 580,000 compounds, 1.1% hits; P18054; note: potency is the fitted concentration of half-maximal effect
Target sequence (P18054 whole entry, looked up): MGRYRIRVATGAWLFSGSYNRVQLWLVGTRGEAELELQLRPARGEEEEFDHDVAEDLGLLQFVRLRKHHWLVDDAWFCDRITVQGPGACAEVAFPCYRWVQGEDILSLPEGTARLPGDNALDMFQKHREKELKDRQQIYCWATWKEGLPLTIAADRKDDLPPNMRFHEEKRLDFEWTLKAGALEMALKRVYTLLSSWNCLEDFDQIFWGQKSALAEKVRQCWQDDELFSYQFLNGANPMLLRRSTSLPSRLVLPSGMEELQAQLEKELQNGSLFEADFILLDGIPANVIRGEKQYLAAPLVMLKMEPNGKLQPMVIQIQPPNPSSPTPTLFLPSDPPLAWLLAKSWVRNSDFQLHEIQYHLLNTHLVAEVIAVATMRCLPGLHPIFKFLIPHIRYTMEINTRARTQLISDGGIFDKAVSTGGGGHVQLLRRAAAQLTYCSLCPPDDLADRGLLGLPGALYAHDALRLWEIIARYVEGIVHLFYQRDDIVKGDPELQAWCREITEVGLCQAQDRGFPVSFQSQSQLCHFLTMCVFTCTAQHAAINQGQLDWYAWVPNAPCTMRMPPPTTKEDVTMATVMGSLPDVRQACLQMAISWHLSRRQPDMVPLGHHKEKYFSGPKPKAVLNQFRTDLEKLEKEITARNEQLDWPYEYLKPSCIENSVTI
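Purified human 12hLO at 150 nM in 25 mM Hepes, 0.01% Triton X-100, pH 7.0, preincubated 15 min at room temperature with compound. Reaction started with 40 uM arachidonic acid, 30 min at room temperature. Hydroperoxide measured by Fe-xylenol orange, 573/405 nm absorbance ratio.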
HT1080-NT tox: kills 2HG-producing HT-1080-NT fibrosarcoma cells; HT-1080-NT fibrosarcoma viability, CellTiter-Glo ATP luminescence, 48 h; Potency, µM (series often up to 46.1 µM), for inactives: at the top dose activity, negative = less viability, most hits filed as cytotoxic; 360,000 compounds, 1.6% hits; AID 686970;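 note: NT is the 2HG producing partner of a matched IDH1 knockdown line; potency is the fitted concentration of half-maximal effect; 0% = DMSO-treated cells and -100% = media-only wells without cells; nearly all actives have a fitted effect of over 55% in size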
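Toxicity toward the 2HG-producing NT line was scored as %Activity, normalised to DMSO and no-cell wells, from CellTiter-Glo luminescence after 48 hours' treatment.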
TDP1 cell noCPT: qHTS for Inhibitors of human tyrosyl-DNA phosphodiesterase 1 (TDP1): qHTS in cells in absence of CPT. DT40 Tdp1-/- hTDP1 cells, no CPT, ATP luminescence, 48 h. Potency, µM (doses to about 46.2 µM), inactives show at the top dose activity change, negative = growth inhibition, usual class: inhibitors. 420,000 compounds, 15% hits. AID 686978, 2013; note: potency is the fitted concentration of half-maximal effect; nearly all actives have a fitted effect of over 55% in size
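Growth of hTDP1-complemented DT40 Tdp1-knockout cells is measured by ATP luminescence after at least 48 hr compound exposure at 37 °C, with DMSO substituting for the 20 nM CPT used in the parallel screen.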
TDP1 cell CPT: growth inhibition of DT40 Tdp1-/-;hTDP1 cells with camptothecin (screen for TDP1 inhibitors). chicken DT40 Tdp1-/-;hTDP1 cells + 20 nM CPT, ATP luminescence, 48 h. Potency, µM (titrated, usually from 46.2 µM), for the others: top-dose activity change, negative = growth inhibition, most hits filed as inhibitors. 420,000 compounds, 12% hits. AID 686979; note: potency is the fitted concentration of half-maximal effect; nearly all actives have a fitted effect of over 55% in size
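Chicken DT40 Tdp1-/- cells stably complemented with human TDP1 were seeded at 400 cells/well in medium containing 20 nM camptothecin, exposed to pin-transferred compounds, and grown at 37 °C for at least 48 hr. Viability was read as ATP luminescence.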
IL1B secr inh: blocks inflammasome-driven IL-1 beta release; THP-1 LPS/ATP IL-1B secretion, AlphaLISA, 16 h; active compounds read low; activity change, % at 57.5 µM; 360,000 compounds, 4.7% hits; AID 743279; in the data active = activity change below about -50%; inconclusive = mostly about -30% to -49%
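THP-1 cells pretreated 1 hr with compounds (up to 57.5 uM final), then stimulated with LPS (250 ng/mL final) plus ATP (1.25 mM final); secreted IL-1B measured by AlphaLISA after 16 hr, decreased signal indicating inhibition.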
HT1080 IDH1KD tx: toxicity to HT-1080 IDH1 knockdown cells (counter line). 360,000 compounds, 2% hits. HT-1080 IDH1 knockdown viability, ATP luminescence, 48 h. Potency, µM (series often up to 46.1 µM), for the others: at the top dose activity, negative = toxicity, hits mostly cytotoxic;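 note: potency is the fitted concentration of half-maximal effect; 0% = DMSO wells and -100% = cell-free medium wells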
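Assay cells: HT-1080 with IDH1 knockdown, 750 per well, RPMI/5% FBS. Exposure: 48 h at 37 °C following 2 h pre-incubation. Read: CellTiter-Glo luminescence; fitted concentration-response, curve class assigned.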
* hit, by the source's call; ? = inconclusive; . = no result given; [ ] = dose if it differs, or a comment. The entries come from a sample that favours hits as a whole. Unless noted, calls come from the whole dose curve; as a rule, active = well fitted curve in the direction sought with a large enough effect; inconclusive = small, poorly fitted or top-dose-only effect, or another doubt; inactive = no such curve, though single readings can be large; an effect the other way counts as inactive or inconclusive. Unless noted, % is set by controls: 0 for no effect and ±100 for the full control effect.

SMILES | 12-LOX inh | HT1080-NT tox | TDP1 cell noCPT | TDP1 cell CPT | IL1B secr inh | HT1080 IDH1KD tx
O=C(N/N=C/c1cc2c(cc1Br)OCO2)c1ccccn1 | 127.5% | 1.0% | ? | -8.3% | -7.3 | -15.6%
CCOC(=O)c1c(NC(=O)CN2CCOCC2)sc2c1CCCC2=O | 8.5% | 0.1% | -14.0% | -8.0% | 1.0 | -5.8%
CCOC(=O)c1c(NC(=O)COC(=O)CNC(=O)c2ccco2)sc(C)c1C | 36.0% | -3.0% | ? | 5.8µM* | -6.2 | -10.3%
O=[N+]([O-])c1cccc2c(S(=O)(=O)N3CCCCC3)cccc12 | -2.2% | -17.8% | ? | -19.7% | -16.7 | -4.8%
COc1ccc(C(=O)c2ccc(C)cc2)c(OC)c1OC | ? | ? | 18.4µM* | 23.1µM* | 18.1 | 18.4µM*
Cc1csc(NC(=O)c2cc3c(s2)CCCC3)n1 | ? | -21.7% | 11.6µM* | ? | -19.4 | -26.2%
COc1cccc(CC(=O)Nc2ccc3c(c2)c(=O)n(C)n3-c2ccc(C(C)(C)C)cc2)c1 | -12.9% | ? | ? | 25.9µM* | -19.8 | -26.0%
COc1ccc(C(C)NC(=O)c2c(C)oc3ccn(Cc4cccc(F)c4)c(=O)c23)cc1 (stereo not drawn) | 19.7% | . | . | . | . | .
CC1CCCN(C(=O)CSc2nnc3n(C4CCCC4)c(=O)c4ccccc4n23)C1 (stereo not drawn) | 0.0% | 2.4% | 16.4µM* | 23.1µM* | -2.3 | 6.1%
CC(C)(C)c1cc(C(=O)Nc2ccc(F)cc2)n(Cc2ccc(F)cc2)n1 | 0.8% | ? | 20.6µM* | ? | ? | ?
Cn1c(N)c(C(=O)CCl)c(=O)n(Cc2ccccc2)c1=O | 1.5% | -1.9% | 5.8µM* | 2.31µM* | -96.9* | 5.8%
COc1ccc(-n2c(SCC(=O)NCC3CCCO3)nc3ccccc3c2=O)cc1Cl (stereo not drawn) | 9.5% | -2.5% | 20.6µM* | 8.2µM* | -10.3 | 0.6%
COc1ccc(/C=C\c2onc(C)c2S(=O)(=O)N2CCC(C(=O)Nc3ccccc3OC)CC2)cc1 | -21.9% | . | 23.1µM* | ? | . | .
O=C(NC(=S)N(CCc1ccccc1)CCc1ccccc1)c1ccco1 | ? | -7.5% | 11.6µM* | 18.4µM* | 13.9 | -16.3%
O=c1c2ccsc2ncn1Cc1coc(-c2cccc(F)c2)n1 | -24.4% | . | . | . | . | .
CCN1CCN(c2ncc(C(=O)Nc3ccccc3C(=O)OC)c3ccccc23)CC1 | -25.4% | 20.6µM* | 16.4µM* | 23.1µM* | ? | ?
COc1ccc(C(=O)O/N=C(\N)Cc2ccc(Cl)c(Cl)c2)cc1OC | -3.9% | 14.6µM* | ? | 16.4µM* | -6.4 | ?
COc1ccccc1NC(=O)NC1(C(=O)N2CCCCC2)CCCCC1 | -10.7% | 11.5% | 5.3% | -20.9% | -75.7* | 5.4%
Fc1ccc(-c2cn(-c3ccccc3)c3[n+]2CCS3)cc1 | 39.8% | ? | 23.1µM* | ? | -13.5 | -1.7%
CCOc1ccc(CN(CCO)CCO)cc1[N+](=O)[O-] | 10.3% | 7.6% | -3.5% | -1.4% | 15.3 | 0.6%
COc1ccccc1NS(=O)(=O)c1ccc2oc(SCC(C)=O)nc2c1 | 11.5% | -2.8% | ? | -6.2% | 15.6 | -15.3%
Cn1cnnc1CC1CCN(S(=O)(=O)c2ccc(F)cc2)CC1 | 32.0% | . | . | . | . | .
COc1cccc(N2C(=O)N(CC(=O)NCc3cccc(OC)c3OC)c3ccccc3S2(=O)=O)c1 | -18.1% | . | -16.8% | -14.3% | . | .
COc1ccc(C(=O)c2[nH]c(N)c(C(=O)NCCc3c[nH]c4ccccc34)c2-c2ccccc2Br)cc1 | 0.0% | ? | ? | 13µM* | -0.5 | ?
O=C(Cc1csc(NC(=O)Nc2cccc(Cl)c2)n1)NCc1ccccn1 | -10.0% | -0.1% | 2.59µM* | 2.06µM* | -6.3 | -11.1%
SMILES | 12-LOX inh | HT1080-NT tox | TDP1 cell noCPT | TDP1 cell CPT | IL1B secr inh | HT1080 IDH1KD tx
COc1ccc(CN2CCN3C(=O)N(Cc4ccc(OC)cc4)C[C@H]3C2)cc1 | -36.4%[176 µM] | . | . | . | . | .
CCOC(=O)c1c(NC(=O)CN2CCOCC2)sc2c1CCCC2 | 0.0% | -1.0% | 20.6µM* | ? | 6.6 | -2.8%
Cc1cccc(CSC2=CS(=O)(=O)c3ccccc3N2)c1 | -17.7% | -9.1% | 23.1µM* | ? | -5.4 | -14.2%
CC(=O)c1ccc(N2CCN(C(=O)C3CCN(S(=O)(=O)c4ccc5c(c4)CC(C)N5C(C)=O)CC3)CC2)cc1 (stereo not drawn) | -5.3% | -0.4% | ? | 18.4µM* | -7.8 | -4.3%
Cc1cccc(-c2nn(-c3ccccc3)cc2CNCCO)c1 | . | . | 12.6µM* | ? | . | .
C=CCNC(=S)N/N=C/c1ccccc1C(F)(F)F | 2.4% | . | . | . | . | .
COc1ccc(COc2ncnc3ccc(Br)cc23)cc1F | -29.8% | -18.0% | -29.2% | -4.7% | -65.0* | -24.2%
O=c1c(-c2ccc(F)cc2)nc2cncnc2n1Cc1ccccc1 | -5.2% | . | 16.4µM* | ? | . | .
COc1ccccc1COCC(O)Cn1nc(-c2cccs2)c2ccccc2c1=O (stereo not drawn) | 1.6% | . | . | . | . | .
N#Cc1nc(-c2ccc(S(=O)(=O)N3CCOCC3)cc2)oc1N1CCC(Cc2ccccc2)CC1 | -7.7% | . | . | . | . | .
COc1ccc2c(Cl)c(C(=O)N/N=C/c3ccc4c(c3)OCO4)sc2c1 | 9.7% | 23.9% | ? | ? | -1.1 | 8.1%
CC(=O)N1CCCc2cc(S(=O)(=O)N3CCCC(C(=O)Nc4cccc(Cl)c4C)C3)ccc21 (stereo not drawn) | ? | . | ? | 16.4µM* | . | .
C=CCn1c(O)c(N=NC(=O)OCC)c2ccccc21 | -13.1% | 9.3% | ? | ? | 12.8 | 10.6%
COC(=O)C1(C(=O)OC)C[C@H](/C=C/c2ccccc2)N(Cc2ccccc2OC)[C@@H]1c1ccccc1 | -1.7% | -6.8% | 14.6µM* | ? | -0.4 | -6.5%
Cc1cc2n(n1)CC(CNCc1cccnc1N1CCCCC1)CN2 (stereo not drawn) | 1.0% | . | . | . | . | .
Cc1noc([C@H]2CCN(C(=O)C3CC3)C[C@H]2NC(=O)C2CC2)n1 | 61.5% | . | . | . | . | .
CSc1n[nH]c2nc3c(c(=O)n12)C1(CCCC1)Cc1ccccc1-3 | -10.9% | 12.1% | ? | -26.5% | 1.1 | 11.7%
Cc1ccc(NC(=O)C2CC(=O)N(C(C)c3ccccc3)C2)cc1 (stereo not drawn) | ? | 3.4% | -22.0% | -3.7% | 11.1 | 1.4%

Screening results as filed in PubChem BioAssay.
